Screens deposited in PubChem by The Scripps Research Institute Molecular Screening Center.
The list is not random: actives were taken first. Their share in the collection is about 3.5%.
MITF primary: inhibitors of human MITF; O75030; inhibition, % at 2.6 µM; AlphaScreen MITF homodimerization, bead proximity signal; 650,000 tested, 0.91% active; AID 1259374; in the data active = inhibition above about 50%;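 also: 0% = vehicle wells with protein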
TEAD-YAP block: TEAD-YAP interaction inhibition; 640,000 tested, 1.4% active; HEK-TIYL cells, TEAD-Gal4/YAP UAS-luciferase luminescence; inhibition, % at 9.12 µM; in the data active = inhibition above about 32%;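 also: 0% = median of test compound wells and 100% = reference inhibitor wells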
GPR151 ag: activates the human receptor GPR151. PathHunter beta-arrestin GPR151 cells, luminescence. 650,000 tested, 1% active. activation, % at 11.2 µM. AID 1508602. Q8TDV0; in the data active = activation above about 4.9%;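 also: 0% = median of compound wells and 100% = cells with positive control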
Target sequence (Q8TDV0 whole entry, looked up): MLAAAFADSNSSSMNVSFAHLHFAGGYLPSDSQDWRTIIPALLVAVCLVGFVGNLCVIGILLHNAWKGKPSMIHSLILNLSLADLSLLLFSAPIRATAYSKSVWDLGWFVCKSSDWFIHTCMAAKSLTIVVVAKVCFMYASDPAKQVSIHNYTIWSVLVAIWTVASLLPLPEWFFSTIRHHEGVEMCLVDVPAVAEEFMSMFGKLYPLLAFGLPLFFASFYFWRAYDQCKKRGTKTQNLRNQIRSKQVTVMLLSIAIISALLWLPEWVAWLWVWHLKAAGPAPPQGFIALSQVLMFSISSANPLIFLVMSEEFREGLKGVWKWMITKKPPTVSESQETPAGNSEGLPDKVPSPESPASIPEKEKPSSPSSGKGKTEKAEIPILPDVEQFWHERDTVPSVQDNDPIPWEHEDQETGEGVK
FBW7 act: human FBW7 E3 ligase activation, primary screen. AlphaScreen FBW7–phospho-cyclin E peptide binding, activator screen. normalized activity (activation), % at 26.1 µM. 650,000 tested, 0.13% active. AID 1259310; in the data active = normalized activity above about 1.9%;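 also: purified mutant Fbw7 with reduced substrate affinity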
GPR151 conf act: human GPR151 activation, confirmation screen; shares compounds with GPR151 ag; GPR151 PathHunter beta-arrestin cells, luminescence, 90 min; % of EA-reagent control over plate median; activation, % at 11.2 µM; 6,700 tested, under 10 active; AID 1508609;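 active = mean percent activation across replicates above the confirmation screen cutoff of 4.91%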
GPR119 ag: counter-screen for GPR151 activators: effect on human GPR119 | 6,700 tested, 0.3% active | shares compounds with GPR151 ag | GPR119 PathHunter beta-arrestin cells, luminescence, 90 min; 0 = compound-well median, 100 = enzyme-acceptor control | activation, % at 11.2 µM;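 active = mean percent activation in the counterscreen above 29.09%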;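 also: counterscreen on off-target GPR119 to flag nonselective hits from the GPR151 activator screen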
An asterisk follows results filed as active.

`COc1cc(Nc2nc(C)cc(Nc3ccc(NC(C)=O)cc3)n2)cc(OC)c1OC` gave MITF primary 15, TEAD-YAP block -1, GPR151 ag 1 and FBW7 act 0.
For Cc1ccccc1N(CC(=O)N1CCOCC1)S(=O)(=O)c1ccc(Cl)cc1 the results were MITF primary -6, TEAD-YAP block 4, GPR151 ag 14*, FBW7 act 0, GPR151 conf act 1 and GPR119 ag 3.
Screening Clc1ccc(SCCCCn2cncn2)cc1 returned MITF primary -4, TEAD-YAP block 5, GPR151 ag 9.2*, FBW7 act 0, GPR151 conf act 0 and GPR119 ag 5.
Screening O=C1C(=O)N(c2nc3ccccc3s2)C(c2ccccc2)/C1=C(\O)c1ccccc1 (stereo not given) returned MITF primary 9, TEAD-YAP block 12, GPR151 ag 4.9*, FBW7 act 0, GPR151 conf act 1 and GPR119 ag 15.
For CC(=O)Nc1cc(C(=O)O)cc(N)c1Cl the results were MITF primary 16, TEAD-YAP block 0, GPR151 ag 5.5*, FBW7 act 0, GPR151 conf act -1 and GPR119 ag -2.
Screening O=S(=O)(NCC(c1ccco1)N1CCN(c2ccccc2)CC1)c1cc(F)ccc1F (stereo not given) returned MITF primary 10, TEAD-YAP block -2, GPR151 ag 1 and FBW7 act 0.
For CCOc1ccc(C(=O)Nc2nnc(S(=O)(=O)N3CCCCC3)s2)cc1 the results were MITF primary 9, TEAD-YAP block -16, GPR151 ag 5.0*, FBW7 act 0, GPR151 conf act 0 and GPR119 ag -1.
O=C(O)c1cccc2c1NC(c1ccccc1)C1CC=CC21 (stereo not given) was read as MITF primary 26, TEAD-YAP block 2, GPR151 ag 1 and FBW7 act 0.
Cc1ccc2nc(C(C#N)C(=O)c3nc(S(C)(=O)=O)ncc3Cl)[nH]c(=O)c2c1 (stereo not given) was read as MITF primary -15, TEAD-YAP block 8, GPR151 ag 1 and FBW7 act 0.
For N#Cc1ccc(NC(=O)CNCc2ccncc2)cc1 the results were MITF primary 35, TEAD-YAP block 6, GPR151 ag -1 and FBW7 act 0.
For O=C(c1cn2ccccc2n1)N1CCOc2ccc(CN3CCc4ccccc4C3)cc2C1 the results were MITF primary -4, TEAD-YAP block 7, GPR151 ag -1 and FBW7 act 0.
For COc1ccc(-c2nc3n(n2)C(c2cc(OC)ccc2OC)C(C(N)=O)=C(C)N3)cc1 (stereo not given) the results were MITF primary 9, TEAD-YAP block 2, GPR151 ag 1 and FBW7 act 0.
For CCOC(=O)C1CCCN(C(=O)c2cc(S(=O)(=O)N3CCOCC3)cn2C)C1 (stereo not given) the results were MITF primary 5, TEAD-YAP block -1, GPR151 ag 9.2*, FBW7 act 0, GPR151 conf act 0 and GPR119 ag 3.
`COc1ccccc1NC(=O)CSc1nnc(CNC(=O)c2ccc(C)cc2)n1C` gave MITF primary -16, TEAD-YAP block 9, GPR151 ag 1 and FBW7 act 0.
For CCCN(CCC)CCNC(=O)CNC(=O)c1nn(-c2ccc(OC)c(OC)c2)c(=O)c2ccccc12 the results were MITF primary 15, TEAD-YAP block 4, GPR151 ag 1 and FBW7 act 0.
`COc1ccc(/C=C2/N=C(c3ccccc3)NC2=O)cc1` gave MITF primary -3, TEAD-YAP block -15, GPR151 ag 5.2*, FBW7 act 0, GPR151 conf act -1 and GPR119 ag -9.
Screening Cn1c(SCC(=O)NCCc2ccccc2)nnc1-c1ccncc1 returned MITF primary 5, TEAD-YAP block 5, GPR151 ag 6.1*, FBW7 act 0, GPR151 conf act 1 and GPR119 ag 1.
COc1cc(Nc2ncc(C(=O)NCc3ccccc3)s2)cc(OC)c1OC was read as MITF primary 9, TEAD-YAP block -21, GPR151 ag 6.1*, FBW7 act 0, GPR151 conf act 0 and GPR119 ag 3.
Screening O=C(NCCN1CCOCC1)C1CCN(c2ccc(NCc3cccnc3)nn2)CC1 returned MITF primary 4, TEAD-YAP block 9, GPR151 ag 6.1*, FBW7 act 0, GPR151 conf act 0 and GPR119 ag 4.
CCOC(=O)CN1C(=O)N[C@@H](c2ccc(Br)cc2)C(C(=O)OC)=C1C was read as MITF primary 13, GPR151 ag 5.0*, FBW7 act 1, GPR151 conf act 1 and GPR119 ag 14.
COc1ccc(OC)c(C2C(C(=O)N3CCOCC3)=C(C)Nc3nc4ccccc4n32)c1 (stereo not given) was read as MITF primary -1, TEAD-YAP block -1, GPR151 ag 1 and FBW7 act 0.
Screening CCOC(=O)c1ccc(N=C(C)c2c(-c3ccccc3)[nH]n(-c3nc4ccccc4s3)c2=O)cc1 returned MITF primary 3, TEAD-YAP block 5, GPR151 ag -1 and FBW7 act 0.
c1ccc(CN2CCC(N3CCN(Cc4ccccc4)CC3)CC2)cc1 was read as MITF primary 24, TEAD-YAP block 2, GPR151 ag -1 and FBW7 act 0.
COc1cc(-c2nc3sc4c(c3c(=O)[nH]2)CCCC4)ccc1OCCOc1ccc(C)c(C)c1 was read as MITF primary 4, TEAD-YAP block 0, GPR151 ag 5.7*, FBW7 act 0, GPR151 conf act -1 and GPR119 ag -1.
For CN(Cc1ccon1)C(=O)C1CC(Cc2ccc(F)cc2)=NO1 (stereo not given) the results were MITF primary 13, TEAD-YAP block 0, GPR151 ag -2 and FBW7 act 0.
Screening [O-][n+]1onc2c(-c3ccc(Cl)cc3)nnc(-c3ccc(Cl)cc3)c21 returned MITF primary 2, TEAD-YAP block -2, GPR151 ag -1 and FBW7 act 0.
`O=C(CCCCn1c(=S)[nH]c2ccsc2c1=O)NCc1cccnc1` gave MITF primary -2, TEAD-YAP block -8, GPR151 ag 2 and FBW7 act 0.
Screening c1cc(Nc2ccc(N3CCOCC3)cc2)nc(Nc2ccc(N3CCOCC3)cc2)n1 returned MITF primary 9, TEAD-YAP block 14, GPR151 ag 3 and FBW7 act 0.
COc1ccc(Cn2c(O)c(C=Nc3ccc(OC)cc3OC)c3ccccc3c2=O)cc1 was read as MITF primary -8, TEAD-YAP block 4, GPR151 ag 7.0*, FBW7 act 0, GPR151 conf act 2 and GPR119 ag -5.
